Test results from PubChem BioAssay AID686978 (National Center for Advancing Translational Sciences (NCATS), 2013).
Where “and” joins values, the source holds several entries; their conditions need not be identical. Equal entries are not always repeated. Hit rate of the full screen: of about 420,000 compounds, about 64,000 (15%) were called active. Not shown: some 27% with an inconclusive outcome. Calls come from the whole dose curve; as a rule, active = well fitted inhibition curve with a large enough effect; inconclusive = small, poorly fitted or top-dose-only effect; inactive = flat fitted curve, though single readings scatter. A selection follows. A call without a number means that no potency is given here.

test: qHTS for Inhibitors of human tyrosyl-DNA phosphodiesterase 1 (TDP1): qHTS in cells in absence of CPT; conditions: DT40 Tdp1-/- hTDP1 cells, no CPT, ATP luminescence, 48 h; activity change, negative = growth inhibition: at 46.2 µM (top of the series); note: nearly all actives have a fitted effect of over 55% in size
How it was run: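 No-CPT arm: Tdp1-/-;hTDP1 DT40 cells (400/well) plus compounds, incubated ≥48 hr at 37 °C. Readout CellTiter-Glo luminescence.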
Potency is the fitted concentration of half-maximal effect.

Row | SMILES | Potency
1 | COc1ccc(-c2nc(CCNC(=O)c3ccc(Br)o3)cs2)cc1 | 20.6 µM (active) and 18.4 µM (active)
2 | O=C(CCN1CCCO1)N1CCCC(N2CCN(c3cccc(C(F)(F)F)c3)CC2)C1 (stereo not given) | inactive
3 | CCc1nc(NCCO)c(C#N)c2c1CCCC2 | inactive
4 | Cc1cc(C)c2c(n1)sc1c(=O)n(-c3ccccc3)c(=O)[nH]c12 | inactive
5 | CCN(CC)P(=O)(/C(Cl)=C\Nc1c(C)n(C)n(-c2ccccc2)c1=O)N(CC)CC | inactive
6 | O=C(O)c1cc(S(=O)(=O)Nc2ccc3cn[nH]c3c2)ccc1Br | inactive
7 | COc1ccccc1NC(=O)C1=C(C)Nc2nc(SCC(=O)c3ccc(C)cc3)nn2C1c1ccccc1C (stereo not given) | inactive
8 | CSc1nnc2c(n1)OC(c1ccsc1)N(C(C)=O)c1ccccc1-2 (stereo not given) | inactive
9 | CC1=NNC(=O)C1CCC(=O)N/N=C(\C)c1ccc(Cl)cc1 (stereo not given) | inactive
10 | Cc1cc(C)n(CC(C)NCc2c(C(=O)N3CCOCC3)nc3c(C)cccn23)n1 (stereo not given) | inactive
11 | Cc1ccc(S(=O)(=O)/N=C(/Nc2ccc3[nH]c(=O)[nH]c3c2)c2ccccc2)cc1 | inactive
12 | Cc1ccc(C)c(Cn2c(=O)n(CCC(=O)NCc3ccc4c(c3)OCO4)c(=O)c3sccc32)c1 | inactive
13 | COC(=O)c1ccc(CSc2nncn2C)cc1 | inactive
14 | COC(=O)c1nc(NC(=O)c2ccc(Cl)cc2)n[nH]1 | inactive
15 | COc1ccc2oc(C(=O)NCc3ccco3)c(C)c2c1 | inactive
16 | CSc1nsc(SC)c1NC(=O)OC1CCCCC1 | inactive
17 | CCOC(=O)c1ccccc1NS(=O)(=O)c1ccc(OC)cc1 | 14.6 µM (active)
18 | CC(C)(C)Oc1ncc(Br)c(OC(C)(C)C)n1 | inactive
19 | Fc1cccc(CSc2nnc3ccc(-c4ccncc4)nn23)c1 | inactive
20 | C[C@H]1CN([C@@H](C)CO)S(=O)(=O)c2ccc(-c3cccc(F)c3)cc2O[C@@H]1CN(C)C | inactive
21 | CC(=O)Nc1ccc(Nc2ncnc3c2nnn3Cc2ccccc2Cl)cc1 | inactive
22 | CN(C)CCNC(=O)c1ccc(Cl)c2cc3ccccc3nc12 | 0.146 µM (active)
23 | COc1ccc2c(c1)c(=Cc1ccc(N(C)C)cc1)c1cc(-c3ccccc3)[n+](C)n12 | 0.92 µM (active)
24 | Cc1cc(C)c(C)c(S(=O)(=O)Nc2cccnc2)c1C | inactive
25 | Cc1ccc(N(CC(=O)NCC2CCCO2)C(=O)CNS(=O)(=O)c2ccc(Cl)cc2)cc1 (stereo not given) | inactive

Row | SMILES | Potency
26 | Cc1ccccc1S(=O)(=O)NC(=O)C1(C)CCN1C(=O)Cc1ccc(Cl)cc1Cl (stereo not given) | inactive
27 | CC(=O)Nc1ccc(NC(=O)C(C)OC(=O)C2CC(=O)N(CCc3ccccc3)C2)cc1 (stereo not given) | inactive
28 | CC(OC(=O)c1c(F)cccc1F)C(=O)NCCC1=CCCCC1 (stereo not given) | inactive
29 | CNC(=O)C(NC(=O)c1ccccc1)=C(C)C | inactive
30 | O=C(CC1NCCNC1=O)Nc1ccc(Oc2ccccc2)cc1 (stereo not given) | inactive
31 | COc1cccc(CC2(CO)CCN(Cc3cnc(-c4cccc(C)c4)nc3)CC2)c1 | 20.6 µM (active)
32 | O=C(NC(=S)Nc1cccc(-c2ccc(CO)o2)c1)c1cccs1 | 25.9 µM (active)
33 | O=C(CN1C(=O)NC2(CCCC2)C1=O)NCC1CCCO1 (stereo not given) | inactive
34 | CCOC(=O)c1c(-c2ccc(C)cc2C)csc1NC(=O)CSc1nnnn1C | 20.6 µM (active)
35 | CCOCC(=O)Nc1cc(OC)c(Cl)cc1OC | inactive
36 | O=S(=O)(Nc1ccccc1)c1ccc(NS(=O)(=O)c2cccs2)cc1 | inactive
37 | CCCCN(C)CCCNC(=O)c1cc(-c2cccs2)nc2ccccc12 | 29.1 µM (active)
38 | COC(=O)CN1C(=O)C(O)=C(C(C)=O)C1c1ccc([N+](=O)[O-])cc1 (stereo not given) | inactive
39 | CCc1nn(CC(=O)Nc2cc(C)cc(C)c2)c(=O)c2cc3sccc3n12 | 5.17 µM (active)
40 | CCN(CC)CCn1c2c(c(SCC(=O)Nc3nc4ccccc4s3)nc1=O)CCCC2 | inactive
41 | COc1cc(NC(=O)C2CC(c3ccccc3O)=NO2)c(OC)cc1Cl (stereo not given) | inactive
42 | CCC1(C2CCN(Cc3cccnc3)CC2)NC(=O)N(CC2COc3ccccc3O2)C1=O (stereo not given) | inactive
43 | Cc1ccc(SCC(=O)NNC(=O)c2ccc(S(C)(=O)=O)cc2)cc1 | inactive
44 | CC(C)Oc1ccc(C2NC(=O)NC2=O)cc1 (stereo not given) | inactive
45 | COc1ccc(C(=O)COC(=O)C(O)c2ccccc2)c(OC)c1 (stereo not given) | inactive
46 | Cc1ccc(S(=O)(=O)N2CCOCC2)cc1NC(=O)CSc1nnc(N)s1 | inactive
47 | O=C1CC[C@@H]2CC3(C[C@@H]4CCN1[C@H]24)Nc1cc([N+](=O)[O-])ccc1NC3=NC1CCCCC1 (stereo not given in full) | inactive
48 | CC1(C)CC(=O)c2cc(C(=O)NCc3ccccc3)c(=O)[nH]c2C1 | inactive
49 | COc1cc(=O)n2c(c1C(=O)NCc1ccco1)CCN(Cc1ccccc1)CC2 | inactive
50 | CNC(=S)NNC(=O)c1sccc1OCc1ccccc1 | inactive
